SMILES strings stand for the structures. Values joined by “and” are separate entries in the source; they are usually repeats but may differ in a detail not shown here. Equal entries are not always repeated. Records with an inconclusive call do not appear.

40 compounds from PubChem BioAssay (NCATS) can be followed below.

A short description of the experiment: qHTS assay for small molecule agonists of retinoid X receptor alpha signaling (AID 588544). The following applies: HEK293T RXRa-UAS-bla, beta-lactamase reporter, 18 h; 530 nm emission. The text has this:
NIH Chemical Genomics Center [NCGC] U.S. Environmental Protection Agency [EPA] National Institutes of Environmental Health Sciences [NIEHS] National Toxicology Program [NTP] NCGC Assay Overview The Retinoid X receptor (RXR), a nuclear hormone receptor is expressed in liver, spleen, placenta, epidermis, central nervous system. These receptors are able to form homo and heterodimers with other nuclear receptors and due to this heterodimerizing ability, RXR functions as master regulators producing diverse physiological effects. Three subtypes of RXR exist; alpha, beta and gamma. Retinoid X receptor alpha (RXR-alpha) has potential roles in metabolic signaling pathways, skin alopecia, dermal cysts, cardiac development, insulin sensitization etc. Therefore screening environmental chemicals on RXR-alpha signaling can be used for the studies focused on such therapeutic applications.
NCGC Assay Protocol Summary Using a beta-lactamase reporter-gene under control of Retinoid X receptor--alpha (RXR-alpha) response element, a cell-based assay [GeneBLAzer (RXR-alpha -UAS-bla assay developed by Invitrogen] was used to measure RXR-alpha ligands signaling. GeneBLAzer RXR-alpha -UAS-bla HEK293T cells were used with assay medium containing 2% charcoal-stripped FBS. The assay was performed in clear bottom black Greiner 1536-well plates. 9-cis-retinoic acid was used in the screen as the positive control. Library compounds were measured for their ability to stimulate the reporter gene activity. Compounds were screened in a titration series in 1536-well format. The fluorescence intensity (405 nm excitation, 460/530 nm emission) was measured using an EnVision plate reader. Data was normalized relative to 9-cis-retinoic acid control (500 nM, 100%), and DMSO only wells (basal, 0%). Concentration-response titration points for each compound were fitted to the Hill equation yielding concentrations of half-maximal stimulation (EC50) and maximal response (efficacy) values. qHTS protocol for RXR-alpha beta-lactamase assay in agonist mode [Step] [Parameter] [Value] [Description] 1. Reagent; 6 uL; 2500 cells/well 2. Incubation; 37 C for 4 hrs 3. Compounds; 23 nL; 0.59 nM to 92 uM 4. Controls (9-cis-retinoic acid); 23 nL, - One column with dose response, start 38 uM, 1:3 dilutions in duplicates - Final concentrations of 500 nM and 50 nM in two columns 5. Incubation; 37 C for 18 hrs 6. Detection reagent; 1 uL of CCF4-dye 7. Incubation; RT for 2 hrs 8. Detection; Fluorescence; Envision plate reader
As for `O=C(O)c1nc(Cl)ccc1Cl`, the max response is 15.6% and -18.9%.

As for `CCN(CC)c1nc(C)cc(OP(=S)(OC)OC)n1`, the max response came to 26.8%.

Turning to `CCCCCCCCCCCCCCC(Br)C(=O)O` (stereo not given), the max response is -6.32%.

On to `C#CCO`, for which the max response stood at 3.2%.

Take `C#CC(C)(C)NC(=O)c1cc(Cl)cc(Cl)c1`: the max response was -7.53%.

Regarding `OC(Cn1cncn1)(c1ccc(F)cc1)c1ccccc1F` (stereo not given), the max response was -7.56%.

With `CCNc1nc(NCC)nc(SC)n1`, the max response was -4.09%.

Consider `O=[N+]([O-])c1cc(C(F)(F)F)cc([N+](=O)[O-])c1Cl`, for which the max response came to 2.71%.

`Cc1[nH]c(=O)n(C(C)(C)C)c(=O)c1Cl`: the max response was -0.982%.

As to `CCCN(CC)CC1COC2(CCC(C(C)(C)C)CC2)O1` (stereo not given), the max response was -11.3%.

Regarding `CC1=NNC(=O)N(/N=C/c2cccnc2)C1`, the max response was -7.06%.

Consider `CC1(C)[C@H](C(=O)O[C@H](C#N)c2cccc(Oc3ccccc3)c2)[C@@H]1C=C(Br)Br`, for which the max response is -14.7%.

For the compound `CC1=C(C(=O)Nc2ccccc2)SCCO1`, the max response is -2.97%.

Turning to `CC(C)C(=O)OCC(C)(C)C(OC(=O)C(C)C)C(C)C` (stereo not given), the max response is -9.99%.

Turning to `CCc1ccc(C(=O)NN(C(=O)c2cc(C)cc(C)c2)C(C)(C)C)cc1`, the max response amounted to 1.33%.

On to `CN1COCN(Cc2cnc(Cl)s2)/C1=N\[N+](=O)[O-]`, for which the max response was -27.5%.

In the case of `CC(C)(c1ccccc1)c1cc(-n2nc3ccccc3n2)c(O)c(C(C)(C)c2ccccc2)c1`, the max response was -5.71%.

With `Cc1cc(Cl)ccc1OC(C)C(=O)O` (stereo not given), the max response is -5.5%.

`O=C(O)C1C(C(=O)O)C2(Cl)C(Cl)=C(Cl)C1(Cl)C2(Cl)Cl` (stereo not given): the max response was -3.38%.

Consider `CNC(=O)Oc1cccc(N=CN(C)C)c1`, for which the max response is 1.64%.

For the compound `CC1(C)Cc2cccc(O)c2O1`, the max response was -1.21%.

For `CCOP(=O)(SC(C)CC)SC(C)CC` (stereo not given), the max response is -25%.

On to `c1ccccc1`, for which the max response is -2.6% and -9.93% and -11.1%.

As for `Cc1cc(Cl)ccc1O[C@H](C)C(=O)O`, the max response was -13.3%.

Turning to `CC1(C)C(C=C(Cl)Cl)[C@H]1C(=O)OCc1cccc(Oc2ccccc2)c1` (stereo not given in full), the max response is -6.06%.

For `CCOP(=S)(S)OCC`, the max response is -7.79%.

On to `C[N+]1(C)CCCCC1`, for which the max response was -8.78%.

For `CN(C)C=O`, the max response was 2.34% and -5.07% and -17.6%.

As for `O=C(O)c1c(Cl)ccc2cc(Cl)cnc12`, the max response is -15.1%.

As to `Nc1nc(N)nc(Cl)n1`, the max response is -8.55% and -12.5% and -6.12%.

For the compound `Cn1c(-c2ccccc2)cc(-c2ccccc2)[n+]1C`, the max response stood at 12.1%.

On to `[CH3][Sn]([Cl])([Cl])[Cl]`, for which the max response is -11.9%.

For `CCOP(=O)(OCC)SCSCC`, the max response is -4.7%.

Turning to `CNC(=O)/C=C(\C)OP(=O)(OC)OC`, the max response is -13.8%.

On to `COP(=O)(OC)O/C(C)=C/C(=O)N(C)C`, for which the max response was -0.0825%.

On to `CCCSP(=O)(OCC)Oc1ccc(Br)cc1Cl` (stereo not given), for which the max response turned out to be 0.651%.

For `CCNC(=O)NC(=O)/C(C#N)=N/OC`, the max response was determined as 5.29%.

As to `Cc1ccccc1C(=O)Nc1cccc(OC(C)C)c1`, the max response was -12.9%.

With `CCOC(=O)COc1cc(-c2nn(C)c(OC(F)F)c2Cl)c(F)cc1Cl`, the max response was 3.77%.

`CCOP(=S)(OCC)Oc1ncn(-c2ccccc2)n1`: the max response was -6.39%.
